The test system of this experiment is Plasmodium falciparum NF54/iGP1_RE9H ulg8 stage V gametocytes. The experiment in a line: gametocyte viability (luciferase signal relative to DMSO control) (% of DMSO control); higher = less gametocytocidal activity, active = 50 or less. As to conditions: exposure time: 72 h. The procedure, abridged:
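Stage V gametocytes of the NF54/iGP1_RE9Hulg8 line (day 12; ~2.5% gametocytemia, 3% hematocrit), in medium containing 0.5% Albumax II, were dispensed into 96-well plates with compounds spotted in nanolitre volumes from 10 mM DMSO stocks, for final concentrations of 10 µM or 1 µM in a single well each. After 72 h at 37 °C, 90 µl from each well was combined with 10 µl D-luciferin (30 mg/ml), and luminescence was measured on an IVIS Lumina II. Viability was expressed against the mean of the DMSO vehicle wells on the same plate.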

Where a name gives a salt, the structure may show the parent alone. Out of some 1,300 compounds screened, about 40 (3%) showed activity. Many of the other results were omitted from the sample, so actives are more common in it than they were. Values without a mark were called inactive.

Regarding `CCNCC(O)c1cccc(O)c1` (stereo not given) [Etilefrine hydrochloride], the gametocyte viability is, setting by setting: (concentration: 1 µM) 87.9; (concentration: 10 µM) 90.2.

`C[C@]12COC(=O)C[C@@H]1CC[C@@H]1[C@@H]2CC[C@@]2(C)[C@H]1CC[C@]2(C)O` [Oxandrolone]: the gametocyte viability is 81.4 (concentration: 1 µM) and 78.9 (concentration: 10 µM).

Turning to `C(#CCN1CCCC1)CN1CCCC1` [Tremorine dihydrochloride], the gametocyte viability was 91.5 (concentration: 1 µM) and 94.7 (concentration: 10 µM).

Take `CC[C@@]1([C@@H]2O[C@@H]([C@H]3O[C@@](O)(CO)[C@H](C)C[C@@H]3C)C[C@@H]2C)CC[C@H]([C@]2(C)CC[C@]3(C[C@H](O)[C@@H](C)[C@@H]([C@@H](C)[C@@H](OC)[C@H](C)C(=O)O)O3)O2)O1` [Monensin sodium salt]: the gametocyte viability was 28.8 (active) (concentration: 1 µM) and 0.676 (active) (concentration: 10 µM).

Regarding `C[N+]1([O-])[C@@H]2C[C@@H](OC(=O)[C@H](CO)c3ccccc3)C[C@H]1[C@@H]1O[C@@H]12` (stereo not given in full) [Scopolamin-N-oxide hydrobromide], the gametocyte viability (concentration: 1 µM) was 91.5 and the gametocyte viability (concentration: 10 µM) is 94.5.

For the molecule `C[C@]12CCC(=O)C=C1C=C[C@@H]1[C@@H]2CC[C@@]2(C)[C@H]1CC[C@@]2(O)CCC(=O)O` [Canrenoic acid potassium salt], the gametocyte viability runs as follows: (concentration: 1 µM) 83.5; (concentration: 10 µM) 82.3.

Take `CC(C)C[C@H]1C(=O)N2CCC[C@H]2[C@]2(O)O[C@](NC(=O)[C@@H]3C=C4c5cccc6[nH]c(Br)c(c56)C[C@H]4N(C)C3)(C(C)C)C(=O)N12` [Bromocryptine mesylate]: the gametocyte viability by setting is: (concentration: 1 µM) 84.2; (concentration: 10 µM) 66.9.

As to `CN1[C@@H]2CC[C@H]1C[C@@H](OC(=O)[C@H](CO)c1ccccc1)C2` [Hyoscyamine (L)], the gametocyte viability reads like this: (concentration: 1 µM) 86.7; (concentration: 10 µM) 91.7.

Consider `CNC(=O)Oc1ccc2c(c1)[C@]1(C)CCN(C)[C@@H]1N2C` [Eserine sulfate, physostigmine sulfate], for which the gametocyte viability is 83.4 (concentration: 1 µM) and 79 (concentration: 10 µM).

Regarding `O[C@@H]1CCCC[C@H]1N1CCC(c2ccccc2)CC1` [L(-)-vesamicol hydrochloride], the gametocyte viability (concentration: 1 µM) was 91.8 and the gametocyte viability (concentration: 10 µM) was 84.9.

Regarding `CN1CCC2(C)c3cc(O)ccc3N(C)C12` (single isomer, unassigned; (-)) [(-)-Eseroline fumarate salt], the gametocyte viability is, setting by setting: (concentration: 1 µM) 74.2; (concentration: 10 µM) 44.8 (active).

In the case of `Fc1ccc(C(OCCN2CCN(CCCc3ccccc3)CC2)c2ccc(F)cc2)cc1`, the gametocyte viability reads like this: (concentration: 1 µM) 81.5; (concentration: 10 µM) 86.

Turning to `CN1C[C@H](C(=O)N[C@]2(C)O[C@@]3(O)[C@@H]4CCCN4C(=O)[C@H](Cc4ccccc4)N3C2=O)C[C@@H]2c3cccc4[nH]cc(c34)C[C@H]21` [Dihydroergotamine tartrate], the gametocyte viability is, setting by setting: (concentration: 1 µM) 66.8; (concentration: 10 µM) 42.4 (active).

For `CN1[C@@H]2CC[C@H]1C[C@@H](OC1c3ccccc3CCc3ccccc31)C2` [Deptropine citrate], the gametocyte viability by setting is: (concentration: 1 µM) 99.2; (concentration: 10 µM) 86.5.

As for `CCC1(c2cccc(O)c2)CCCCN(C)C1` (stereo not given) [Meptazinol hydrochloride], the gametocyte viability by setting is: (concentration: 1 µM) 83; (concentration: 10 µM) 81.4.

Regarding `COc1ccc(CCN2CCC(Nc3nc4ccccc4n3Cc3ccc(F)cc3)CC2)cc1` [Astemizole], the gametocyte viability is, setting by setting: (concentration: 1 µM) 92.7; (concentration: 10 µM) 36.4 (active).

As to `CCCCCC[C@H]1C(=O)O[C@H](C)[C@H](NC(=O)c2cccc(NC=O)c2O)C(=O)O[C@@H](C)[C@@H]1OC(=O)CC(C)C` [Antimycin A], the gametocyte viability by setting is: (concentration: 1 µM) 86.4; (concentration: 10 µM) 94.3.

For the molecule `CC[C@@H](C(N)=O)N1CCCC1=O` [Levetiracetam], the gametocyte viability is 83.8 (concentration: 1 µM) and 85.3 (concentration: 10 µM).

Regarding `C=CC[C@]1(O)CC[C@H]2[C@@H]3CCC4=CC(=O)CCC4=C3C=C[C@@]21C` [Altrenogest], the gametocyte viability is, setting by setting: (concentration: 1 µM) 56.8; (concentration: 10 µM) 33.1 (active).

Consider `CN(C)[C@@H]1C(=O)C(C(N)=O)=C(O)[C@@]2(O)C(=O)C3=C(O)c4c(O)ccc(Cl)c4[C@@](C)(O)[C@H]3C[C@@H]12` [Chlortetracycline hydrochloride], for which the gametocyte viability by setting is: (concentration: 1 µM) 88.2; (concentration: 10 µM) 88.7.

Regarding `C[C@@H]1O[C@@H](O[C@@H]2C=C3CC[C@@H]4[C@H](CC[C@]5(C)[C@@H](c6ccc(=O)oc6)CC[C@]45O)[C@@]3(C)CC2)[C@H](O)[C@H](O)[C@H]1O` [Proscillaridin A], the gametocyte viability (concentration: 1 µM) was 81.2 and the gametocyte viability (concentration: 10 µM) is 76.2.

Take `CCCN1C[C@H](CSC)C[C@@H]2c3cccc4[nH]cc(c34)C[C@H]21` [Pergolide mesylate]: the gametocyte viability is, setting by setting: (concentration: 1 µM) 78.2; (concentration: 10 µM) 82.3.

With `CCN[C@@H](C)Cc1cccc(C(F)(F)F)c1` [Dexfenfluramine hydrochloride], the gametocyte viability is, setting by setting: (concentration: 1 µM) 95.2; (concentration: 10 µM) 90.6.

With `C[C@]12CC[C@H](O)C[C@H]1CC[C@@H]1[C@@H]2C[C@@H](O)[C@]2(C)[C@@H](C3=CC(=O)OC3)CC[C@]12O` [Digoxigenin], the gametocyte viability (concentration: 1 µM) is 74.9 and the gametocyte viability (concentration: 10 µM) was 72.3.

Regarding `C#C[C@]1(O)CC[C@H]2[C@@H]3CCC4=CC(=O)CCC4=C3C=C[C@@]21CC` [Gestrinone], the gametocyte viability was 86.6 (concentration: 1 µM) and 74.2 (concentration: 10 µM).

The values above are taken from the supplement of paper PMC12297408.
